High-throughput results as filed in PubChem.
In the library only some 12% were active in any assay of this set; here they are far more common.
USP30 block: blocks human USP30 ubiquitin-rhodamine cleavage; Q70CQ3; purified USP30, Ub-rhodamine cleavage fluorescence; inhibition, % at 25 µM; 5.3% of 47,000 active
USP10 block: inhibitors of human USP10 deubiquitinase | Q14694 | purified USP10, Ub-rhodamine fluorescence, 60 min | inhibition, % at 20 µM | 1.1% of 47,000 active
USP17 inh: blocks human USP17 ubiquitin-rhodamine cleavage; purified USP17, Ub-rhodamine cleavage fluorescence, 3 h; A8MUK1; 6.5% of 47,000 active; inhibition, % at 50 µM; AID 1645855
UCHL1 block: human UCHL1 deubiquitinase inhibition; P09936; purified UCHL1, Ub-rhodamine cleavage fluorescence; inhibition, % at 20 µM; 0.2% of 47,000 active; AID 1645859
Target sequence (P09936 whole entry, looked up): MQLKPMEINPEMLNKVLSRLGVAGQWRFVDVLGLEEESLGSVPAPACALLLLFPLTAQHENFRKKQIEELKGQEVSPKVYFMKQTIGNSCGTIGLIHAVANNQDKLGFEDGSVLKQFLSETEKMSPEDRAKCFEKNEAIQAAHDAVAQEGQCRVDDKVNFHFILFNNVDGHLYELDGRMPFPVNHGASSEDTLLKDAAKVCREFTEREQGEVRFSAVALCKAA
USP8 inh: inhibitors of human USP8 deubiquitinase; 4.2% of 47,000 active; inhibition, % at 20 µM; purified USP8, Ub-rhodamine cleavage fluorescence, 30 min
USP7 inh: human USP7 deubiquitinase inhibition; Q93009; purified USP7, Ub-rhodamine cleavage fluorescence; inhibition, % at 20 µM; 0.3% of 47,000 active; AID 1645854
The depositor's hits bear a star; i = inactive; . = no result shown. No stated cut-off is given here; in the data, active means inhibition above about 30%; inactive means the rest.

SMILES	USP30 block	USP10 block	USP17 inh	UCHL1 block	USP8 inh	USP7 inh
O=c1c2cnc(N3CCc4ccccc4C3)nc2ccn1-c1ccc(F)cc1	-144	-4	-17	-5	7	1
COc1cc(O)c2c(c1)C(=O)c1cc3c(c(O)c1C2=O)C(OC1OC(C)C(OC)C(O)C1OC)C(OC)C(C)(O)C3=O (centres undefined)	i	-4	-160	-149	-326	-141
Cc1ccccc1CNS(=O)(=O)c1cc(-c2[nH]ncc2C(=O)N(C)C)oc1C	-25	-1	-10	-2	-14	0
CC(=O)N1c2ccccc2CC1C(=O)N1CCN(c2ccccn2)CC1 (centres undefined)	24	1	12	4	-3	8
Cc1cc(C)n2c(SCC(=O)NCc3ccc4c(c3)OCO4)nnc2n1	-7	1	17	2	12	2
CC(C)=CCC/C(C)=C/CC/C(C)=C/Cc1c(C)[nH]c2ccccc2c1=O	0	2	8	1	2	6
CCN(CC)S(=O)(=O)c1ccc(O)c(NC(=O)COc2ccccc2F)c1	30	12	33*	1	11	3
O=c1[nH]c2ccc(S(=O)(=O)Nc3ccc(O)c4ccccc34)cc2[nH]1	-10	49*	63*	37*	95*	-72
Cc1cccc(N(C(=O)Nc2ccc(Cl)cc2)C2=NCCC2)c1C	-23	3	-4	2	0	3
COC(=O)c1sc2cc([N+](=O)[O-])sc2c1NC(C)=O	2	-11	-15	-9	-67	-30
O=C(CCn1c(=O)c2ccccc2n(Cc2cc(=O)n3ccccc3n2)c1=O)N1CCc2ccccc2C1	-11	-6	-13	-6	-17	-3
Cn1c(=O)c2c(nc(CN3CCOCC3)n2Cc2cccc(Cl)c2)n(C)c1=O	0	0	-1	-2	5	-2
COc1cccc(CNC(=O)c2sc(-c3ccc(OC)c(OC)c3)nc2C)c1	13	-2	45*	6	12	6
Cc1ccc(NC(=O)CCc2nnc3c(=O)n(-c4cc(C)cc(C)c4)ccn23)cc1	43*	9	15	0	42*	10
Cc1nnc(NC(=O)C2CCN(S(=O)(=O)c3ccc4c(c3)CCC4)CC2)o1	18	1	-16	2	-92	2
CN(C(=O)Cc1ccc(F)cc1)c1nc2c(s1)CCc1occc1-2	-57	-1	-9	-5	-136	-38
OCC1CSC(c2ccccc2O)=N1 (centres undefined)	27	4	30*	5	1	5
COc1ccc2[nH]c3c(c2c1)CCN1C(=O)N(c2ccccc2C(=O)NCc2ccccc2OC)C(=O)[C@]31C	14	5	.	10	5	11
O=C(Cc1coc2cc3c(cc12)CCC3)NC(Cc1ccccc1)c1nc2ccccc2[nH]1 (centres undefined)	-8	0	47*	2	66*	-4
COc1ccccc1C(=O)N1CCC(S(=O)(=O)c2ccc(-c3ccco3)cc2)CC1	27	1	56*	4	53*	1
COc1cccc(Cn2nc3n(CC(C)C)c(=O)c4ccc(C(=O)NC(C)C)cc4n3c2=O)c1	30*	0	18	0	0	2
CCc1ccc(CNC(=O)CN2C(=O)CSc3cccn3-c3ccccc32)cc1	-42	0	4	0	-24	0
Cc1ccc2cc3c(nc2c1)OC(=O)N(Cc1ccc(C)o1)C3	-21	13	11	-4	50*	0
Cc1cccc(-c2c(NC(=O)c3ccc4c(c3)OCO4)n[nH]c2C)c1	-5	2	-3	2	-1	-1
Cc1ccccc1NC(=O)Cn1cc(S(=O)(=O)Cc2ccccc2)c2ccccc21	-68	7	.	6	35*	20
COc1cccc2cc(C(=O)Nc3nc(-c4ccncc4)cs3)oc12	31*	48*	31*	11	49*	49*
O=c1[nH]c(C2CCN(S(=O)(=O)c3ccc(S(=O)(=O)N4CCOCC4)cc3)CC2)nc2c1nnn2Cc1cccc(Cl)c1	27	28	7	6	35*	9
O=C(c1ccccc1)N1CCC2(C1)Nc1cccnc1NC2=NCc1ccccc1 (centres undefined)	i	-3	-138	-17	-281	-16
c1ccc2c(c1)c(NCc1ccc3c(c1)OCO3)nn1cnnc21	-27	-2	41*	3	4	2
O=C(NC(=O)c1ccc([N+](=O)[O-])cc1)Nc1ncc2c(n1)CCCC2=O	-2	9	3	1	-37	0
